Reference: PubChem BioAssay (NCATS)
Several values for one entry are separate records, joined by “and”; a condition that tells them apart may be missing. Identical values can stand only once. Records with an inconclusive call do not appear. Activity calls are given as the source filed them. The call rests on the fitted dose curve; in most records, active means well fitted inhibition curve with a large enough effect; inconclusive means small, poorly fitted or top-dose-only effect; inactive means flat fitted curve, though single readings scatter.

What was measured:
NIH3T3 [1] = assay: Cytotoxic Profiling of Annotated Libraries Using Quantitative High-Throughput Screening (AID 1296008); details: Five cell lines viability, CellTiter-Glo ATP luminescence, 48-72 h; max response: active compounds read low
How it was run: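 Cells exposed to compounds for 48 or 72 hr at 37 degrees Celsius. Viability read as ATP-coupled luminescence with CellTiter-Glo after 10 min at room temperature.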

HACAT = assay: qHTS assay to identify novel small-molecules to repurpose for Merkel cell carcinoma treatment (AID 1296009); details: MCC and control cell lines, CellTiter-Glo viability, 72 h; at 44.8 µM (top of the series) unless noted
How it was run: (§1)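 Cells were incubated with compound for 72 hr at 37 degree celsius before CellTiter-Glo addition. Luminescence was normalized with no-cell wells as full cytotoxicity and DMSO as baseline.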

HEK293T = assay: as above; details: MCC and control cell lines, CellTiter-Glo viability, 72 h; at 44.8 µM (top of the series)
How it was run: as §1

MCC-13 = assay: as above; details: MCC and control cell lines, CellTiter-Glo viability, 72 h; series mostly up to 46 µM
How it was run: as §1

MCC-26 = assay: as above; details: MCC and control cell lines, CellTiter-Glo viability, 72 h; series mostly up to 46 µM
How it was run: as §1

MKL-1 = assay: as above; details: MCC and control cell lines, CellTiter-Glo viability, 72 h; series mostly up to 46 µM
How it was run: as §1

MKL-2 = assay: as above; details: MCC and control cell lines, CellTiter-Glo viability, 72 h; series mostly up to 46 µM
How it was run: as §1

UISO = assay: as above; details: MCC and control cell lines, CellTiter-Glo viability, 72 h; series mostly up to 46 µM
How it was run: as §1

WaGa = assay: as above; details: MCC and control cell lines, CellTiter-Glo viability, 72 h; series mostly up to 46 µM
How it was run: as §1

NIH3T3 [2] = assay: as above; details: MCC and control cell lines, CellTiter-Glo viability, 72 h; at 44.8 µM (top of the series) unless noted
How it was run: as §1
Further: nearly all actives have a fitted effect of over 60% in size.
On the % scale 0 is the no-effect control and ±100 the full control effect.

NC1CCC(Nc2nc(Nc3ccc(C(=O)N4CCCCC4)cc3)c3ncn(-c4cccc(F)c4)c3n2)CC1 (configuration not stated)
inactive: max response (NIH3T3 [1]) 4.66% | outcome (HACAT) | outcome (HEK293T) | Potency (MCC-13) | Potency (MCC-26) | Potency (MKL-1) | Potency (MKL-2) | Potency (UISO) | Potency (WaGa)

CC1CCC(C(=O)N(c2cc(C#CC(C)(C)C)sc2C(=O)O)C2CCC(O)CC2)CC1 (configuration not stated)
inactive: max response (NIH3T3 [1]) -3.97% | outcome (NIH3T3 [1]) | outcome (HACAT) | Potency (MCC-13) | Potency (MCC-26) | Potency (MKL-1) | Potency (MKL-2) | outcome (NIH3T3 [2]) | Potency (UISO) | Potency (WaGa)

CCCNC(=O)NS(=O)(=O)c1ccc(Cl)cc1
inactive: outcome (NIH3T3 [1]) | outcome (HACAT) | outcome (HEK293T) | Potency (MCC-13) | Potency (MCC-26) | Potency (MKL-1) | Potency (MKL-2) | outcome (NIH3T3 [2]) | Potency (UISO) | Potency (WaGa)

NC(N)=Nc1nc(CSCC/C(N)=N/S(N)(=O)=O)cs1
inactive: outcome (NIH3T3 [1]) | outcome (HACAT) | outcome (HEK293T) | Potency (MCC-13) | Potency (MCC-26) | Potency (MKL-1) | Potency (MKL-2) | outcome (NIH3T3 [2]) | Potency (UISO) | Potency (WaGa)

CCN1CCC[C@H]1CNC(=O)c1cc(S(N)(=O)=O)ccc1OC
inactive: max response (NIH3T3 [1]) 0.0033% and 0.419% | outcome (HACAT) | outcome (HEK293T) | Potency (MCC-13) | Potency (MCC-26) | Potency (MKL-1) | Potency (MKL-2) | Potency (UISO) | Potency (WaGa)

CC(=O)CCCCn1c(=O)c2c(ncn2C)n(C)c1=O
inactive: max response (NIH3T3 [1]) 4.69% and 0.479% | outcome (HACAT) | outcome (HEK293T) | Potency (MCC-13) | Potency (MCC-26) | Potency (MKL-1) | Potency (MKL-2) | Potency (UISO) | Potency (WaGa)

CN(C)CCC(c1ccccc1)c1ccccn1 (configuration not stated)
inactive: max response (NIH3T3 [1]) -1.68% | outcome (NIH3T3 [1]) | outcome (HACAT) | outcome (HEK293T) | Potency (MCC-13) | Potency (MCC-26) | Potency (MKL-1) | Potency (MKL-2) | outcome (NIH3T3 [2]) | Potency (UISO) | Potency (WaGa)

CC(C)(C)c1cc(C(=O)O)c(NC(=O)Nc2ccc3[nH]ncc3c2)s1
inactive: max response (NIH3T3 [1]) -6.15% | outcome (NIH3T3 [1]) | outcome (HACAT) | Potency (MCC-13) | Potency (MCC-26) | Potency (MKL-1) | Potency (MKL-2) | outcome (NIH3T3 [2]) | Potency (UISO) | Potency (WaGa)

CCOC(=O)O[C@]1(C(=O)OCCl)CC[C@@H]2[C@H]3CCC4=CC(=O)C=C[C@]4(C)[C@@H]3[C@@H](O)C[C@@]21C
inactive: outcome (NIH3T3 [1]) | outcome (HACAT) | outcome (HEK293T) | Potency (MCC-13) | Potency (MCC-26) | Potency (MKL-1) | Potency (MKL-2) | outcome (NIH3T3 [2]) | Potency (UISO) | Potency (WaGa)

Cc1cccc(C)c1OCC(C)N (configuration not stated)
inactive: outcome (NIH3T3 [1]) | outcome (HACAT) | outcome (HEK293T) | Potency (MCC-13) | Potency (MCC-26) | Potency (MKL-1) | Potency (MKL-2) | outcome (NIH3T3 [2]) | Potency (UISO) | Potency (WaGa)

C[C@@H](O)[C@H]1C(=O)N2C(C(=O)O)=C(S[C@@H]3CN[C@H](C(=O)N(C)C)C3)[C@H](C)[C@H]12
inactive: max response (NIH3T3 [1]) -2.02% and 0.837% | outcome (HACAT) | outcome (HEK293T) | Potency (MCC-13) | Potency (MKL-1) | Potency (MKL-2) | Potency (UISO) | Potency (WaGa)

O=C(O)c1cc(-c2ccccc2)nc2ccccc12
inactive: max response (NIH3T3 [1]) 0.25% and -0.385% | outcome (NIH3T3 [1]) | outcome (HACAT) | outcome (HEK293T) | Potency (MCC-13) | Potency (MCC-26) | Potency (MKL-1) | Potency (MKL-2) | outcome (NIH3T3 [2]) | Potency (UISO) | Potency (WaGa)

O=C(O)CCc1nc(-c2ccccc2)c(-c2ccccc2)o1
inactive: max response (NIH3T3 [1]) 3.82% | outcome (NIH3T3 [1]) | outcome (HACAT) | Potency (MCC-13) | Potency (MCC-26) | Potency (MKL-1) | outcome (NIH3T3 [2]) | Potency (UISO) | Potency (WaGa)

CC(C)[C@H](CO)Nc1nc(Nc2ccc(C(=O)O)c(Cl)c2)c2ncn(C(C)C)c2n1
inactive: max response (NIH3T3 [1]) -1.87% | outcome (NIH3T3 [1]) | outcome (HACAT) | Potency (MCC-13) | outcome (NIH3T3 [2]) inactive [at 17.4 µM]

O=C(O)c1ccccc1C(=O)Nc1ccc(-c2ccccc2)cc1
inactive: outcome (NIH3T3 [1]) | outcome (HACAT) | Potency (MCC-13) | Potency (MCC-26) | Potency (MKL-1) | Potency (MKL-2) | outcome (NIH3T3 [2]) | Potency (UISO) | Potency (WaGa)

O=C(O)Cc1cccc2ccccc12
inactive: max response (NIH3T3 [1]) -0.562% and 0.69% | outcome (HACAT) | Potency (MCC-13) | Potency (MCC-26) | Potency (MKL-1) | Potency (MKL-2) | Potency (UISO) | Potency (WaGa)

CN1C[C@H]2c3ccccc3Oc3ccc(Cl)cc3[C@@H]2C1
inactive: max response (NIH3T3 [1]) -1.33% and 3.58% | outcome (HACAT) | Potency (MCC-13) | Potency (MCC-26) | Potency (MKL-1) | Potency (MKL-2) | Potency (UISO) | Potency (WaGa)

CCOC1OC(=O)C[C@H]1NC(=O)[C@@H]1CCCN1C(=O)[C@@H](NC(=O)c1ccc(N)c(Cl)c1)C(C)(C)C (some centres not stated)
inactive: outcome (NIH3T3 [1]) | outcome (HACAT) | Potency (MCC-13) | Potency (MCC-26) | Potency (MKL-1) | Potency (MKL-2) | outcome (NIH3T3 [2]) | Potency (UISO)

CC(C(=O)O)c1ccc(-c2ccccc2)c(F)c1 (configuration not stated)
inactive: max response (NIH3T3 [1]) -0.252% | outcome (HACAT) | Potency (MCC-13) | Potency (MCC-26) | Potency (MKL-1) | Potency (MKL-2) | Potency (UISO) | Potency (WaGa)
